From PubChem BioAssay
Most compounds without a hit are left out; they make up all but 21% or so of the library.
ELG1 repair inh: blocks ELG1-dependent DNA repair in HEK293T cells. HEK293T ELG1-luciferase reporter, luminescence, 16 h; DNA damage induced by 5-fluorouridine. Potency, µM (series often up to 46.1 µM), for inactives: at the highest dose activity change, negative = inhibition, actives largely listed as inhibitors. 330,000 tested, 2.3% active. AID 504467; also: potency is read from the fitted curve at half-maximal effect; nearly all actives have a fitted effect of over 55% in size
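Step one: seed 2,000 cells per well. Step two: pin-transfer compound or DMSO alongside 5-fluorouridine. Step three: incubate 16 hr, 37 °C, 5% CO2. Step four: add ONE-Glo, wait 30 min, read luminescence.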
DT40 TDP1 no CPT: qHTS for Inhibitors of human tyrosyl-DNA phosphodiesterase 1 (TDP1): qHTS in cells in absence of CPT. DT40 Tdp1-/- hTDP1 cells, no CPT, ATP luminescence, 48 h. Potency, µM (top dose mostly 46.2 µM), inactives show at the highest dose activity change, negative = growth inhibition, actives largely listed as inhibitors. 420,000 tested, 15% active. AID 686978, 2013; also: potency is read from the fitted curve at half-maximal effect; nearly all actives have a fitted effect of over 55% in size
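Chicken DT40 Tdp1-/- cells complemented with human TDP1, screened without camptothecin (DMSO vehicle only), 400 cells/well. Compounds pin-transferred, cells incubated at 37 °C for at least 48 hr. Growth read as ATP-dependent luminescence (CellTiter-Glo, 30 min at RT).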
IL-1B inflam inh: inhibitors of inflammasome signaling (IL-1 beta secretion). THP-1 LPS/ATP IL-1B secretion, AlphaLISA, 16 h; hits give low values. activity change, % at 57.5 µM. 360,000 tested, 4.7% active. AID 743279; in the data active = activity change below about -50%; inconclusive = mostly about -30% to -49%
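Secreted IL-1B measured by AlphaLISA bead assay after 16 h compound exposure of THP-1 cells; compounds (final up to 57.5 uM) added 1 h before LPS (250 ng/mL) and ATP (1.25 mM) stimulation; lower signal means less secretion.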
VP16 counter: counter-screen for ROR gamma inhibitors: Gal4-VP16 reporter | Drosophila S2 Gal4-VP16 UAS-luciferase, luminescence, 20 h | Potency, µM (doses to about 53.6 µM), for the others: top-dose activity, negative = inhibition, hits mostly inhibitors | 310,000 tested, 3.5% active | AID 2546;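 also: Gal4-VP16 expression switched on by copper sulfate through the metallothionein promoter; potency is read from the fitted curve at half-maximal effect; nearly all actives have a fitted effect of over 50% in size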
RORgamma inh: inhibitors of mouse ROR gamma transcriptional activity; Drosophila S2 Gal4-RORgamma UAS-luciferase reporter, 20 h; P51450; 310,000 tested, 5.4% active; Potency, µM (highest dose often 53.6 µM), for inactives: at the top dose activity change, negative = inhibition, hits mostly inhibitors; also: potency is read from the fitted curve at half-maximal effect; nearly all actives have a fitted effect of over 60% in size
Target sequence (P51450 whole entry, looked up, the tested form may be a part): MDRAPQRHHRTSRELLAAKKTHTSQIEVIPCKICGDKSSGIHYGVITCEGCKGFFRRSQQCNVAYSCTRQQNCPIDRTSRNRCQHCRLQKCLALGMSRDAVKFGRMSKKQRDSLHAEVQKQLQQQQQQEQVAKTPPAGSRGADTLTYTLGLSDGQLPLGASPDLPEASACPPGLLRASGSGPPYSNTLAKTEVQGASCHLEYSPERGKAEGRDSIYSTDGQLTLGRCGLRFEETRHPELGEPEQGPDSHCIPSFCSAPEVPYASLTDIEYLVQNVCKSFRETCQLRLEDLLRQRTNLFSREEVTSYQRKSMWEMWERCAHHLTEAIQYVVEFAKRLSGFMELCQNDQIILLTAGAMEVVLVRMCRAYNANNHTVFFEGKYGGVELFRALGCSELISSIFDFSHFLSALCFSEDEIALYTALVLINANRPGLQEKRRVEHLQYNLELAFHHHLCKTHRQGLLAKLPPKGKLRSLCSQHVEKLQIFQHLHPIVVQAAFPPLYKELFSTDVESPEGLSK
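Using a luciferase readout, inhibitors were identified by reduced reporter activity in Drosophila cells coexpressing a copper-inducible Gal4–ROR gamma fusion and UAS-driven Photinus luciferase, incubated 20 hr after 700 uM copper sulfate.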
TDP1 cell CPT: DT40-hTDP1 cell growth loss with CPT. chicken DT40 Tdp1-/-;hTDP1 cells + 20 nM CPT, ATP luminescence, 48 h. Potency, µM (titrated, usually from 46.2 µM), without a hit: at the highest dose activity change, negative = growth inhibition, usual class: inhibitors. 420,000 tested, 12% active. AID 686979; also: potency is read from the fitted curve at half-maximal effect; nearly all actives have a fitted effect of over 55% in size
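Chicken DT40 Tdp1-/- cells complemented with human TDP1, 400 cells/well, exposed to compounds plus 20 nM camptothecin for at least 48 h at 37 C; viability read as ATP content by CellTiter-Glo luminescence.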
An asterisk follows results filed as active; ? = inconclusive; . = no result given; [ ] = dose if it differs, or a comment. Unless noted, calls follow the shape of the dose curve; as a rule, active = well fitted curve in the direction sought with a large enough effect; inconclusive = small, poorly fitted or top-dose-only effect, or another doubt; inactive = no such curve, though single readings can be large; an effect the other way counts as inactive or inconclusive. % is scaled to controls: 0 for no effect and ±100 for the full control effect.

SMILES	ELG1 repair inh	DT40 TDP1 no CPT	IL-1B inflam inh	VP16 counter	RORgamma inh	TDP1 cell CPT
CN1C[C@@H](CO)O[C@@H](n2cnc3c(N4CCOCC4)ncnc32)C1	.	-3%	18	.	.	-18%
C=CCn1c(NCCc2ccccc2)nc2c1c(=O)n(C)c(=O)n2C	?	8.2µM*	-21	?	0%	9.2µM*
O=C1CC2(CCN(C(=O)C3CC(=O)N(c4ccccc4)C3)CC2)Oc2ccccc21 (stereo not drawn)	-6%	?	6	.	.	?
CCC(C)(C(=O)NC1CCCCC1)N(Cc1ccco1)C(=O)c1ccc2c(c1)OCO2 (stereo not drawn)	0%	8.2µM*	4	10%	-33%	12µM*
COc1ccc(C(=O)N(C)c2ccccc2C(=O)NCCc2ccccc2)cc1	-6%	2.9µM*	31	-4%	8%	4.1µM*
O=C(COc1ccccc1C(=O)Nc1ccccc1)Nc1cccc(Cl)c1	.	18µM*	.	.	.	18µM*
COc1ccc(Cl)cc1NC(=O)CSC1=Nc2ccccc2C2=NC(CC(=O)NC3CCCCC3)C(=O)N12 (stereo not drawn)	.	-93%	.	.	.	18µM*
COc1ccc2sc(-c3ccccc3OC)c(-c3ccc(SC)cc3)c2c1	.	3%	0	.	.	-24%
CCOC(=O)c1c(C)[nH]c(C)c1S(=O)(=O)N1CCCC(C(=O)NCc2ccc(Cl)cc2)C1 (stereo not drawn)	.	0%	.	.	.	-19%
O=C(Nc1ccc(F)cc1)C(CCc1ccccc1)N1CCN(C(=O)c2ccco2)CC1 (stereo not drawn)	.	?	3	.	.	?
Cc1ccc(-c2nnn(CC(=O)N(c3ccccc3F)C(C(=O)NC3CCCC3)c3ccco3)n2)o1 (stereo not drawn)	-16%	16µM*	-11	-6%	17%	29µM*
CCC(C(=O)NC(C)(C)C)n1c(-c2cccc(NC(C)=O)c2)nc2ccccc21 (stereo not drawn)	.	12%	19	.	.	5%
COc1cc(C(=O)N2CCNC(=O)C2CC(=O)Nc2ccc(C)c(C)c2)cc(OC)c1OC (stereo not drawn)	.	-18%	.	.	.	-1%
CCN(Cc1ccccc1)S(=O)(=O)c1cc(C(=O)c2c(N)n(C)c(=O)n(C)c2=O)ccc1OC	-26%	29µM*	-2	-4%	-5%	?
O=C(NC(=S)Nc1ccc(CN2CCOCC2)cc1)c1cccc([N+](=O)[O-])c1	2%	-23%	32	?	?	0%
O=[N+]([O-])c1cc(C(F)(F)F)ccc1NCCCCNS(=O)(=O)c1ccc(Cl)cc1	-15%	15µM*	-56*	?	13%[10 µM]	13µM*
CC(OC(=O)c1cccs1)C(=O)NCCc1ccccc1 (stereo not drawn)	2%	-1%	17	25%	-3%	10%
COCc1c(C(=O)N2CCN(C(C)C)CC2)cnn1-c1nccc(-c2cc(C)sc2C)n1	.	-11%	.	.	.	3%
COc1ccc(CN(C)CCCn2cnc3c(OCc4ccccc4)ncnc32)cc1OC	.	-21%	12	.	.	-25%
CCOc1cc(/C=C(\C#N)C(N)=O)cc(CSc2ccccc2)c1O	.	.	.	-7%	?	.
CCOc1cc(CNC(CC)CO)ccc1OCC(=O)Nc1cccc(C(F)(F)F)c1 (stereo not drawn)	-10%	26µM*	-20	2%	31%	?
CCOC(=O)CSc1nc2cc(S(=O)(=O)N3CCOCC3)ccc2n1CC	15%	-17%	-90*	.	.	-14%
COc1ccc(CNC(=O)CCn2nc(C)c3c(C)n(-c4ccccc4)nc3c2=O)c(OC)c1	0%	-2%	16	8%	-10%	-3%
CN(C)S(=O)(=O)c1cccc(NC(=S)Nc2cccc3cnccc23)c1	21µM*	13µM*	39	?	?	16µM*
COc1ccc(C(=O)c2ccc([N+](=O)[O-])cc2Cl)cc1	37%	?	-22	24%	31%	-1%
SMILES	ELG1 repair inh	DT40 TDP1 no CPT	IL-1B inflam inh	VP16 counter	RORgamma inh	TDP1 cell CPT
N#Cc1ccccc1Cn1c(=O)n(-c2cccc(C(F)(F)F)c2)c(=O)c2sccc21	.	-26%	.	.	.	?
O=C(/C=C/c1ccc(F)cc1)NC(=S)Nc1ccccc1O	?	18µM*	?	?	?	?
Fc1ccccc1-c1nc(N2CCN(c3cccc(Cl)c3)CC2)c2ccccc2n1	.	23µM*	.	.	.	13µM*
CN(Cc1ccc(Cl)c(Cl)c1)C(c1cc2ccccc2o1)c1nnnn1C(C)(C)C (stereo not drawn)	.	21µM*	0	.	.	?
CCCc1nc(NCc2ccccn2)c2nnn(Cc3ccccc3F)c2n1	0%	?	-9	?	45%	?
O=C1C2CC=CCC2C(=O)N1c1ccc(NCCc2ccccc2F)c([N+](=O)[O-])c1 (stereo not drawn)	?	?	-5	-1%	?	?
O=C(Nc1ccc(F)c(Cl)c1)C1CCN(c2ncccn2)CC1	.	2%	.	.	.	-20%
Cn1c(=O)c2[nH]c(Cc3cccc(O)c3)nc2n(C)c1=O	.	?	10	.	.	-9%
C[C@@]12C(=O)Nc3ccc(Br)cc3C(=O)N1[C@H]1c3cc(Br)ccc3OC[C@@H]1[C@@H]2c1ccccc1	-3%	15µM*	-20	.	.	18µM*
N#CC1C(=N)Cc2ccccc2-c2ccccc21 (stereo not drawn)	.	21µM*	-17	.	.	?
COc1ccc(CN(C)C(=O)C2CCN(C(=O)Nc3ccccc3)CC2)cc1	2%	-4%	-11	.	.	-5%
CCNC(=O)C1(C)CCCN(Cc2ccc(-n3ccnc3)cc2)C1 (stereo not drawn)	.	-13%	-10	.	.	-5%
CS(=O)(=O)N1CCc2cc(S(=O)(=O)Nc3ccc4c(c3)OCCO4)ccc21	?	8.2µM*	-22	18µM*	?	12µM*
CN(C)CCN(C(=O)c1ccc(S(=O)(=O)N2CCc3ccccc32)cc1)c1nc2ccc(F)cc2s1	12%	0%	-21	-12%	-4%	?
Cn1nnnc1SCc1nc2scc(-c3ccc(Cl)cc3)c2c(=O)[nH]1	-5%	-19%	?	-17%	-2%	-26%
CCc1nnc(NC(=O)C2CCCN(c3nc4ccccc4s3)C2)s1 (stereo not drawn)	?	-20%	7	10%	22%	-26%
COc1ccc2oc(=O)c(C(=O)N3CCN(c4ccc(F)cc4)CC3)cc2c1	-14%	-28%	24	-3%	-19%	-13%
CN(C)S(=O)(=O)c1ccc2c(c1)c(=O)c(C(=O)N1CCN(c3cccc(Cl)c3)CC1)cn2C	.	?	.	.	.	-20%
